Screening data: PubChem, National Center for Advancing Translational Sciences (NCATS)
Abeta yeast res: qHTS for compounds that reverse cellular toxicity of Amyloid beta (A-beta) peptide in yeast: Primary Screen | yeast expressing A-beta42, growth rescue, OD600, 48 h; response scale: 0% DMSO, 100% iron-clioquinol control | Potency, µM (top dose mostly 46.1 µM), hits mostly activators | 410,000 compounds, 0.063% hits | AID 1347071, 2019; note: nearly all actives have a fitted effect of over 55% in size
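Growth rescue measured by 600 nm absorbance after 48 h yeast culture at 30 C with compound. Values normalized between DMSO and an equimolar ferric chloride plus clioquinol control.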
FUS suppressor: qHTS for Suppressors of FUS Proteinopathy: Primary screen using FUS-linked yeast assay; Potency, µM (highest dose often 76.6 µM), hits mostly activators; S. cerevisiae FUS-expressing, growth rescue, OD600, 24 h; 390,000 compounds, 0.24% hits; note: nearly all actives have a fitted effect of over 55% in size
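Compound concentration series was pinned onto galactose-induced FUS-expressing yeast seeded at OD 0.005. Plates sat 24hr at 30C; absorbance at 600 nm gave growth. DMSO served as background control.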
TDP-43 yeast inh: qHTS of TDP-43 Inhibitors | TDP-43 expressing yeast growth rescue, BacTiter-Glo, 24 h | AID 652104, 2013 | 410,000 compounds, 1.8% hits | Potency, µM (top dose mostly 46.1 µM), usual class: activators; note: nearly all actives have a fitted effect of over 50% in size
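Growth rescue of TDP-43-toxic yeast measured as ATP luminescence (BacTiter-Glo). Cells grown to mid-log in raffinose, induced in galactose at OD600=0.02, exposed to compound 24 hr at 30 deg C.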
aSyn yeast inh: qHTS of alpha-syn Inhibitors | Yeast expressing alpha-synuclein, growth rescue, BacTiter-Glo, 24 h | Potency, µM (titrated, usually from 46.1 µM), hits mostly activators | 370,000 compounds, 0.14% hits; note: nearly all actives have a fitted effect of over 65% in size
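Rescue of yeast growth: cells expressing toxic alpha-synuclein, induced in galactose at OD600 0.02, incubated with compound 24 h at 30 C. ATP luminescence quantified growth; inhibitors of toxicity appear as activators.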
Of the large screens only hits and unclear results are named; the others gave an inactive call. Only some compounds are listed: those with a hit (about 2.1% of all), similar ones and a draw of the others. Calls come from the whole dose curve; as a rule, active = well fitted curve in the direction sought with a large enough effect; inconclusive = small, poorly fitted or top-dose-only effect, or another doubt; inactive = no such curve, though single readings can be large; an effect the other way counts as inactive or inconclusive.

C=CCOc1ccc2c(c1)C(=NO)c1cc(OCC=C)ccc1-2	none
O=C(CSc1ccc2nnc(-c3cccs3)n2n1)N1CCCC1	none
COC(=O)C(C)Oc1ccc2c(c1)O/C(=C\c1ccco1)C2=O (stereo unspecified)	none
C=CCOc1ccc(C=CC(=O)c2c(O)c(OC)c(OC)c(OC)c2OC)cc1	TDP-43 yeast inh 22.4µM (no result: FUS suppressor)
Cc1ccc(CSc2nc3ccsc3c(=O)n2Cc2ccccn2)cc1	TDP-43 yeast inh 35µM (no result: FUS suppressor)
Cc1cccc(N(C)C(=O)CN(C)S(=O)(=O)c2ccc3[nH]c4c(c3c2)CCCC4)c1	FUS suppressor 32µM (no result: aSyn yeast inh)
COc1ccc(C(=O)Cn2c(C)nc([N+](=O)[O-])c2Br)cc1	TDP-43 yeast inh inconclusive
N#Cc1ccccc1CSc1nc2ccsc2c(=O)n1Cc1ccccn1	TDP-43 yeast inh inconclusive
CC(=O)Nc1cc(C(=O)N(C)Cc2ccco2)ccc1Sc1ccc(C)cc1	none
COc1ccc(-c2nnc(SC)o2)c(OC)c1	none
Nc1nc(N)nc(-c2cccc([N+](=O)[O-])c2)n1	none
COc1ccc(-n2c(C)cc(/C=C3\SC(=O)NC3=O)c2C)cc1	FUS suppressor inconclusive
CCOc1ccccc1N=C1SCC(C)N1C(=O)C1CCN(c2ncnc3sc(C)c(C)c23)CC1 (stereo unspecified)	TDP-43 yeast inh 20µM
CC(C)(C)c1ccc(C(=O)N2CCC2(C)C(=O)Nc2cccc3ncccc23)cc1 (stereo unspecified)	TDP-43 yeast inh 25.1µM
Cc1cc(/C=C2\SC(=S)NC2=O)c(C)n1-c1cccc(O)c1	none
COc1ccc(-c2nc3ccc(Cl)cn3c2Cc2cccc(Cl)c2)cc1OC	TDP-43 yeast inh 35µM
COc1ccc(C)cc1NC(=O)CSc1ccc(-c2ccco2)nn1	TDP-43 yeast inh 18µM
COc1ccc(/C=N\NC(=S)SCN2C(=O)C3CCC(C)(C2=O)C3(C)C)cc1 (stereo unspecified)	TDP-43 yeast inh inconclusive, aSyn yeast inh inconclusive
Cc1cccc(-n2cc(-c3ccccc3)c3c(NC4CCCC4)ncnc32)c1	TDP-43 yeast inh 20µM (no result: aSyn yeast inh)
Clc1ccc(-c2ccnc(Oc3cc(Cl)ccc3Cl)n2)cc1	none
COc1ccc(CSCCNC(=S)Nc2ccccc2)cc1Cl	Abeta yeast res inconclusive, TDP-43 yeast inh 20µM
CCn1c(=O)n(Cc2ccco2)c(=N)c2c3c(sc21)COC(C)(C)C3	none
Cc1cc(C(=O)N2CCN(c3cccc(Cl)c3)CC2)c2c(C)nn(-c3ccccc3Cl)c2n1	FUS suppressor inconclusive, TDP-43 yeast inh 20µM (no result: aSyn yeast inh)
COc1cc(NC(=S)Nc2ccccn2)cc(OC)c1	TDP-43 yeast inh 10µM
COc1ccccc1OCCNC(=O)C(=O)c1c[nH]c2ccccc12	TDP-43 yeast inh inconclusive
COc1ccc(C(=O)NCCSCc2cccc(Cl)c2)cc1OC	TDP-43 yeast inh 20µM
ON=C(CCc1ccccc1)c1ccccc1	TDP-43 yeast inh 16µM
Cc1[nH]ccc(=O)c1OCC(=O)O	none
Cc1ccccc1Nc1ncnc2c1cnn2C	none
COC(=O)c1ccc2nc(-c3ccccc3)c(Cc3ccc(C)cc3)n2c1	TDP-43 yeast inh 12.6µM
COc1ccc(-c2cc(NC=O)c3ncc(-c4ccc(C(C)=O)cc4)n3c2)cn1	FUS suppressor inconclusive
CC(=O)Nc1cc(-c2cccc(NS(C)(=O)=O)c2)cn2c(-c3cccc(C(F)(F)F)c3)cnc12	FUS suppressor inconclusive
CC(C)Oc1ccc(C(=O)N2CCC(c3nc4ccccc4s3)CC2)cc1	none (no result: aSyn yeast inh)
COc1ccc(-c2cc(C(F)(F)F)c3c(=O)n(-c4ccccc4)[nH]c3n2)cc1	TDP-43 yeast inh 8.91µM (no result: aSyn yeast inh)
O=C(CN1CCSc2ccccc21)NCc1ccccc1F	TDP-43 yeast inh 12.6µM
O=C(NCCc1csc(-c2ccc(F)cc2)n1)c1cccc(F)c1	TDP-43 yeast inh 16µM (no result: aSyn yeast inh)
Cn1ncc2c(Nc3cc(C(F)(F)F)ccc3Cl)ncnc21	TDP-43 yeast inh 14.1µM (no result: aSyn yeast inh)
c1ccc(-c2c[nH]c3[n+]2CCCCC3)cc1	none
COc1ccc(-c2nc(CCNS(=O)(=O)c3ccc4c(c3)OCCO4)cs2)cc1	TDP-43 yeast inh 13µM
CC1CCN(C(=O)c2ccc(-n3cnnn3)cc2)CC1	none
COc1ccccc1-c1cc(NC=O)c2ncc(-c3cccc(C(C)=O)c3)n2c1	TDP-43 yeast inh 18µM
C/C=C/C=C/C(=O)OC(C)C(=O)Nc1cc([N+](=O)[O-])ccc1OC (stereo unspecified)	TDP-43 yeast inh 12.6µM
O=C(O/N=C1\CCCc2ccccc21)c1cccc(Cl)c1	TDP-43 yeast inh 5µM
CCCCCC(=O)NC(=S)Nc1cccc(C(C)=O)c1	Abeta yeast res 8.9µM
Cn1ccc2c(-c3ccc4c(c3)OCCO4)cc3c(c21)C1CCC3O1 (stereo unspecified)	FUS suppressor inconclusive, TDP-43 yeast inh 22.4µM
O=C(OCC(=O)C12CC3CC(CC(C3)C1)C2)c1ccc(O)cc1	TDP-43 yeast inh 11.2µM
Cc1ccc(S(=O)(=O)N2CCOCC2)cc1NC(=O)COC(=O)COc1ccccc1[N+](=O)[O-]	none
COc1ccc(-c2nc3sc(CCNC(=O)c4ccc(Br)o4)c(C)n3n2)cc1	FUS suppressor inconclusive, TDP-43 yeast inh 11µM (no result: aSyn yeast inh)
COc1ccc(C2c3[nH]c4ccccc4c3C[C@H]3C(=O)N(c4ccccc4C(=O)N4CCC(C(=O)O)CC4)C(=O)N23)cc1 (stereo partly specified)	FUS suppressor 22µM
CN(C)CC(=O)Nc1nc(-c2ccccc2)cs1	none
COC(=O)c1ccc(Oc2ccc(S(=O)(=O)N3CCCCC3)cc2N)cc1	TDP-43 yeast inh inconclusive, aSyn yeast inh 13µM
Cc1ccc(NS(=O)(=O)c2ccc3[nH]c4c(c3c2)CCCCCC4)cc1	TDP-43 yeast inh 14µM (no result: aSyn yeast inh)
Cc1ccc(C2=NOC(=O)/C2=C\c2ccccc2)cc1	Abeta yeast res inconclusive, TDP-43 yeast inh 25µM
O=S(=O)(NCCc1csc(-c2ccc(C(F)(F)F)cc2)n1)c1ccc2c(c1)OCCO2	Abeta yeast res inconclusive, TDP-43 yeast inh 25µM
c1ccc(C2Nc3ccccc3C3OCCCC23)cc1 (stereo unspecified)	TDP-43 yeast inh 11µM
CCOc1cc(C(c2c(C)[nH][nH]c2=O)c2c(C)[nH][nH]c2=O)ccc1OC(=O)c1cccc([N+](=O)[O-])c1	FUS suppressor 35µM
O=[N+]([O-])c1cccnc1Sc1ccccc1Cl	none
O=C(NC(=S)NCc1ccc2c(c1)OCO2)c1ccccc1	Abeta yeast res inconclusive, TDP-43 yeast inh 15.8µM
COCCn1c(SCc2ccc(OC)c(F)c2)nc2ccccc2c1=O	TDP-43 yeast inh inconclusive
Cc1ccc(S(=O)(=O)N2CCN(C(=O)Cn3c(=O)oc4ccccc43)CC2)cc1	none
